DAX1 inh-1: blocks DAX1 repression of SF-1 activated StAR promoter | HEK293T StAR-luciferase reporter, SF-1/DAX-1 repression relief | actives 1.1% (n = 370,000) | AID 652010 | inhibition, % at 6.8 µM;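 active = inhibition above the mean over all tested compounds plus 3 SD, cut at about 3.6% in these data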;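 note: higher inhibition means more luminescence from relief of DAX-1 repression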
hgDAF12 agonist: activates the H. glycines DAF-12 receptor ligand-binding domain. HEK293 GAL4-hgDAF12 UAS-luciferase reporter, agonist luminescence; normalized to butyrate control. activation, % at 6.8 µM. actives 1.8% (n = 370,000). AID 687014;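 active = activation above a cutoff set at the mean of all screened compounds plus 3 SD, cut at about 10% in these data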
hcDAF-12 act: activators of H. contortus DAF-12 nuclear receptor; HEK293 hcDAF-12 lit1-tk-luc reporter, luminescence; 0% DMSO, 100% Δ7-dafachronic acid; activation, % at 6.8 µM; actives 1.4% (n = 370,000); AID 652067;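 active = activation above the mean of all tested compounds plus 3 SD, cut at about 5.5% in these data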
DAX1 inh-2: NR0B1 (DAX1) inhibition. HEK293 Gal4-DAX1 luciferase reporter, luminescence. inhibition, % at 6.75 µM. actives 0.99% (n = 340,000). AID 504766;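 active = inhibition above the mean over all tested compounds plus 3 SD, cut at about 4.2% in these data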;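 note: inhibition shows as a rise in luminescence from relieved DAX1 repression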
Target sequence (P51843 207-470 limits assumed): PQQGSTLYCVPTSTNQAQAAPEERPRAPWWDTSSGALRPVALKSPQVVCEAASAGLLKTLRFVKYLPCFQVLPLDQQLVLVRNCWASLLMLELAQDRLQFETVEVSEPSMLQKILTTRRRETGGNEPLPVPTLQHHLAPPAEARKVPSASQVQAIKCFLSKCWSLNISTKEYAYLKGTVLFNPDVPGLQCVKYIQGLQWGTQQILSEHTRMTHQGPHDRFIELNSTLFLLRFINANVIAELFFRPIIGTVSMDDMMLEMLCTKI
ssDAF-12 act: S. stercoralis DAF-12 activation, primary screen | HEK293 ssDAF-12/GRIP1 lit1-tk-luc reporter, luminescence; % of 3 µM dafachronic acid response | activation, % at 6.8 µM | actives 1% (n = 370,000) | AID 652126;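 active = activation above the mean over all tested compounds plus 3 SD, cut at about 0.9% in these data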
SMARCA2 activ: activators of SMARCA2 function | MG213 cells, MMTV-luciferase reporter, dexamethasone, overnight | AID 652017 | activation, % at 9.1 µM | actives 1% (n = 370,000); in the data active = activation above about 7.8%
Hits are given with their value. In the library only some 4.8% were active in any assay of this set; here they are far more common.

What do the screens show for `C[C@H](NS(=O)(=O)c1ccc([N+](=O)[O-])cc1)C(=O)NCCNC(=O)[C@@H](C)NS(=O)(=O)c1ccc([N+](=O)[O-])cc1`?
hgDAF12 agonist: inactive; hcDAF-12 act: inactive; ssDAF-12 act: inactive

What do the screens show for `CC1=CC(c2ccc(Cl)cc2)n2ncnc2N1` (stereo unspecified)?
DAX1 inh-1: inactive; hgDAF12 agonist: inactive; hcDAF-12 act: inactive; DAX1 inh-2: inactive; ssDAF-12 act: inactive; SMARCA2 activ: inactive

How did C(=N\Nc1nc(-c2ccccc2)cs1)/c1ccco1 do in these assays?
DAX1 inh-1: inactive; hgDAF12 agonist: 13; hcDAF-12 act: inactive; DAX1 inh-2: inactive; ssDAF-12 act: inactive; SMARCA2 activ: inactive

What do the screens show for `COC(=O)C(C)N1C(=O)S/C(=C\c2cc(C)n(-c3ccccn3)c2C)C1=O` (stereo unspecified)?
DAX1 inh-1: inactive; hgDAF12 agonist: 10.7; hcDAF-12 act: inactive; DAX1 inh-2: inactive; ssDAF-12 act: inactive; SMARCA2 activ: inactive

How did c1cncc(CSc2ccc(-c3ccc4c(c3)OCO4)nn2)c1 do in these assays?
DAX1 inh-1: inactive; hgDAF12 agonist: inactive; hcDAF-12 act: 5.6; DAX1 inh-2: inactive; ssDAF-12 act: inactive; SMARCA2 activ: inactive

What do the screens show for `CCOc1ccc(-n2c(SCC(=O)Nc3ccc(S(=O)(=O)Nc4cc(C)nc(C)n4)cc3)nnc2-c2cccc(C)c2)cc1`?
DAX1 inh-1: inactive; hgDAF12 agonist: inactive; hcDAF-12 act: inactive; ssDAF-12 act: inactive; SMARCA2 activ: inactive

What do the screens show for `O=C(Nc1cccnc1Cl)c1cc(-c2ccc(F)cc2)on1`?
DAX1 inh-1: inactive; hgDAF12 agonist: inactive; hcDAF-12 act: inactive; DAX1 inh-2: 5.0; ssDAF-12 act: inactive; SMARCA2 activ: inactive

Results for COC(=O)C[C@@H]1CC[C@H]2[C@H](COc3ccc(NC(=O)Nc4cccc(C#N)c4)cc3C(=O)N2C)O1 ?
DAX1 inh-1: inactive; hgDAF12 agonist: inactive; hcDAF-12 act: inactive; ssDAF-12 act: inactive; SMARCA2 activ: inactive

How did CCOC(=O)CC[C@@H]1CC[C@]2(CCCN(Cc3nccs3)C2)O1 do in these assays?
DAX1 inh-1: inactive; hgDAF12 agonist: inactive; hcDAF-12 act: inactive; ssDAF-12 act: inactive; SMARCA2 activ: inactive

How did O=C(CNS(=O)(=O)c1cccs1)N1CCN(c2ncccn2)CC1 do in these assays?
DAX1 inh-1: inactive; hgDAF12 agonist: inactive; hcDAF-12 act: inactive; ssDAF-12 act: inactive; SMARCA2 activ: inactive

Results for CCOC(=O)N[C@H](C(=O)N1CCC[C@H]1C(=O)NCCc1ccccc1Cl)C1CCCCC1 ?
DAX1 inh-1: inactive; hgDAF12 agonist: inactive; hcDAF-12 act: inactive; ssDAF-12 act: inactive; SMARCA2 activ: inactive

What do the screens show for `C[C@@H]1ON(C)[C@H]2C[C@H]3c4[nH]c5c(-c6cc(Cl)cc(Cl)c6)cccc5c4CCN3C(=O)[C@@H]12`?
DAX1 inh-1: inactive; hgDAF12 agonist: inactive; hcDAF-12 act: inactive; ssDAF-12 act: inactive; SMARCA2 activ: inactive

How did COc1ccc(N2C(=O)C3CCCN3C2c2ccccc2F)cc1 (stereo unspecified) do in these assays?
DAX1 inh-1: inactive; hgDAF12 agonist: inactive; hcDAF-12 act: inactive; DAX1 inh-2: 4.9; ssDAF-12 act: inactive; SMARCA2 activ: inactive

What do the screens show for `CC(C)C[C@H]1CN(CCCC[C@@H]2CNC(=O)C(=O)N2CC2CCCCC2)C(=O)C(=O)N1Cc1ccccc1`?
DAX1 inh-1: inactive; hgDAF12 agonist: 11; hcDAF-12 act: inactive; ssDAF-12 act: inactive; SMARCA2 activ: inactive

What do the screens show for `O=c1oc2ccccc2n1CSc1nc2ccccc2s1`?
DAX1 inh-1: inactive; hgDAF12 agonist: 10.6; hcDAF-12 act: inactive; DAX1 inh-2: inactive; ssDAF-12 act: inactive; SMARCA2 activ: inactive

Results for CC1CCN(C2=C(NS(=O)(=O)c3ccccc3)C(=O)c3ccccc3C2=O)CC1 ?
DAX1 inh-1: inactive; hgDAF12 agonist: inactive; hcDAF-12 act: inactive; DAX1 inh-2: inactive; ssDAF-12 act: inactive; SMARCA2 activ: 7.8

How did Cc1nc(NC(=S)NC(=O)COc2ccc(Cl)cc2)ccc1Br do in these assays?
DAX1 inh-1: inactive; hgDAF12 agonist: inactive; hcDAF-12 act: inactive; DAX1 inh-2: 6.0; ssDAF-12 act: inactive; SMARCA2 activ: inactive

Results for O=C(N/N=C/c1ccc([N+](=O)[O-])cc1)c1[nH]ncc1Br ?
DAX1 inh-1: inactive; hgDAF12 agonist: inactive; hcDAF-12 act: inactive; DAX1 inh-2: 4.7; ssDAF-12 act: inactive; SMARCA2 activ: inactive

How did COC(=O)[C@]12C[C@H](CC(=O)N3CCC(c4ccccc4)CC3)C(=O)N(Cc3ccc(Cl)cc3Cl)C1=C[C@H](COCc1ccccc1)O[C@@H]2C do in these assays?
DAX1 inh-1: inactive; hgDAF12 agonist: inactive; hcDAF-12 act: inactive; ssDAF-12 act: inactive; SMARCA2 activ: inactive

What do the screens show for `COc1ccccc1CCC[C@@H](CCS(=O)(=O)C(C)C)CC1CCCCC1`?
DAX1 inh-1: inactive; hgDAF12 agonist: inactive; hcDAF-12 act: inactive; ssDAF-12 act: 2.2; SMARCA2 activ: inactive

Results for Cc1nc(-c2ccc(NC(=O)c3ccco3)cc2)cs1 ?
DAX1 inh-1: inactive; hgDAF12 agonist: inactive; hcDAF-12 act: inactive; DAX1 inh-2: inactive; ssDAF-12 act: inactive; SMARCA2 activ: inactive

How did CCC(=NCCc1ccc(OC)c(OC)c1)c1ccccc1O do in these assays?
DAX1 inh-1: inactive; hgDAF12 agonist: inactive; hcDAF-12 act: inactive; DAX1 inh-2: 6.1; ssDAF-12 act: inactive; SMARCA2 activ: inactive

What do the screens show for `CCCCOCCCNC(=O)C[C@H]1C(=O)N(Cc2ccc(OC)cc2)C2=CCCCC[C@@]21C(=O)OC`?
DAX1 inh-1: inactive; hgDAF12 agonist: inactive; hcDAF-12 act: inactive; ssDAF-12 act: inactive; SMARCA2 activ: inactive

What do the screens show for `CC1CCCCC1NC(=O)c1cc(Cl)nc2ccccc12` (stereo unspecified)?
DAX1 inh-1: inactive; hgDAF12 agonist: inactive; hcDAF-12 act: inactive; DAX1 inh-2: inactive; ssDAF-12 act: 1.4; SMARCA2 activ: inactive

Results for C/C(=N\OC(=O)c1ccc(Br)cc1)c1ccccn1 ?
DAX1 inh-1: inactive; hgDAF12 agonist: inactive; hcDAF-12 act: inactive; DAX1 inh-2: inactive; ssDAF-12 act: 0.9; SMARCA2 activ: inactive

What do the screens show for `CN(C)c1ccc(/C=C2\CCC/C(=C\c3ccccc3)C2=O)cc1`?
DAX1 inh-1: inactive; hgDAF12 agonist: inactive; hcDAF-12 act: inactive; DAX1 inh-2: inactive; ssDAF-12 act: inactive; SMARCA2 activ: inactive

How did CC1CCC(NC(=O)CCNC(=O)c2ccc(Br)cc2)CC1 (stereo unspecified) do in these assays?
DAX1 inh-1: 4.3; hgDAF12 agonist: inactive; hcDAF-12 act: inactive; DAX1 inh-2: inactive; ssDAF-12 act: inactive; SMARCA2 activ: inactive

How did Cc1ccc(C(=O)N/N=C/c2c[nH]c3ccccc23)o1 do in these assays?
DAX1 inh-1: inactive; hgDAF12 agonist: inactive; hcDAF-12 act: 6.4; DAX1 inh-2: inactive; ssDAF-12 act: inactive; SMARCA2 activ: inactive

Results for O=C(COC(=O)c1ccncc1)c1ccc(Br)cc1 ?
DAX1 inh-1: inactive; hgDAF12 agonist: inactive; hcDAF-12 act: inactive; DAX1 inh-2: 4.6; ssDAF-12 act: inactive; SMARCA2 activ: inactive

High-throughput results from PubChem.
